# Screens (PubChem BioAssay)
# Anthrax LF inh2: Bacillus anthracis LF protease inhibitors, primary screen, biochemical, multiplex microsphere, MLPCN library; inhibition, % at 10 µM; multiplex microsphere protease cleavage assay; Lethal factor (Bacillus anthracis), P15917; 0.12% of 360,000 active; AID 588501, 2011; in the data active means inhibition above about 30%; inconclusive means no clear call, values can overlap the other calls; further: plate controls were buffer without enzyme for full effect and enzyme alone for no effect
# Autofluor counter: compound fluorescence in toxin protease inhibitor counterscreen; compound autofluorescence counterscreen, microsphere flow cytometry; stronger effect = higher value; fluorescence intensity (test concentration not listed); 3.1% of 360,000 active; AID 624483; in the data active means fluorescence intensity above about 16000; inconclusive means no clear call, values can overlap the other calls
# Mtb FBA inh: Mtb FBA enzyme inhibitors, primary screen, biochemical, fluorescence, strain H37Rv; Fructose-bisphosphate aldolase (Mycobacterium tuberculosis (strain ATCC 25618 / H37Rv)), …; purified M. tuberculosis FBA, fluorescence read-out; inhibition, % at 1 µM; 2.3% of 360,000 active;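 further: 0% = vehicle and 100% = reference inhibitor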
# Target sequence (P9WQA3 whole entry, looked up): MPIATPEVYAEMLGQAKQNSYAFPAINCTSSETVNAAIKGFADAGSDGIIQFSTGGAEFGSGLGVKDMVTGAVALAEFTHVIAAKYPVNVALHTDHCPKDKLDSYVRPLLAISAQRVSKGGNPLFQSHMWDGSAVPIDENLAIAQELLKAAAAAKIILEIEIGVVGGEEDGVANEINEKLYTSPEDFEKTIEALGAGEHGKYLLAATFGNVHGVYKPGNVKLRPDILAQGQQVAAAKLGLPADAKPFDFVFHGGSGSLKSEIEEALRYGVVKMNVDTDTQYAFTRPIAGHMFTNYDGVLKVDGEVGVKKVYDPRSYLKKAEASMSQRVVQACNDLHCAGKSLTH
# BoNT A protease: BoNT/A light chain protease inhibitors, primary screen, biochemical, flow cytometry, MLPCN library. Botulinum neurotoxin type A light chain protease (Clostridium botulinum A str. ATCC 3502). multiplex microsphere protease substrate cleavage. inhibition, % at 10 µM. 0.17% of 360,000 active; in the data active means inhibition above about 30%; inconclusive means no clear call, values can overlap the other calls; further: plate controls were buffer without enzyme for full effect and enzyme alone for no effect
# BoNT-F LC inh: BoNT/F light chain protease inhibitors, primary screen, biochemical, flow cytometry, MLPCN library; Botulinum neurotoxin type F light chain protease (Clostridium botulinum); 0.22% of 360,000 active; Multiplex microsphere protease cleavage assay; inhibition, % at 10 µM; in the data active means inhibition above about 35%, passing the limit was not always enough; inconclusive means no clear call, values can overlap the other calls; further: plate controls were buffer without enzyme for full effect and enzyme alone for no effect
# GDH-TPI counter-1: GDH-TPI coupling enzyme inhibitors, primary screen, artefact control for M. tuberculosis FBA inhibitor project, biochemical, absorbance, full deck; inhibition, % at 4.8 µM; 1.2% of 360,000 active; GDH-TPI coupled enzyme counterscreen, NADH absorbance; in the data active means inhibition above about 30%;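 further: 0% = DMSO wells and 100% = wells lacking the enzyme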
# Mtb FBA confirm: M. tuberculosis aldolase blockers, biochemical, fluorescence, strain H37Rv, confirmation | shares compounds with Mtb FBA inh | purified M. tuberculosis FBA, fluorescence read-out | inhibition, % at 1 µM | 78% of 5,600 active | AID 651616, 2012;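 further: 0% = vehicle wells and 100% = reference inhibitor wells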
# GDH-TPI counter-2: GDH-TPI coupling enzyme inhibitors, artefact control for M. tuberculosis FBA inhibitor project, biochemical, fluorescence, high throughput; shares compounds with Mtb FBA inh; GDH-TPI coupled enzyme counterscreen; inhibition, % at 1 µM; 81% of 5,600 active; AID 652141, 2013; in the data active means inhibition above about 10%
# Numbers without * were called inactive; ? = inconclusive; · = not tested or not shown; + = active, no number. Compounds with a hit are over-represented: about 6.6% of the library has one in this group of screens. Unless noted, no stated cut-off is given here; in the data, active means inhibition above about 27%; inactive means the rest.
SMILES,Anthrax LF inh2,Autofluor counter,Mtb FBA inh,BoNT A protease,BoNT-F LC inh,GDH-TPI counter-1,Mtb FBA confirm,GDH-TPI counter-2
COc1ccc(NC(=O)C2c3ccccc3OCC(=O)N2Cc2ccco2)cc1 (centres undefined),-9.1,4343,·,0.7,-10.6,·,·,·
COC(=O)c1cc(=O)nc(NNC(C)=O)s1,-4.7,4305,0.7,-0.4,-3.4,·,·,·
COCCN1C[C@@H](CO)O[C@@H](n2cnc3c(N4CCN(CCO)CC4)ncnc32)C1,0.6,3041,-3.2,-0.2,0.5,8.0,·,·
CC1=C(C(=O)OC(C)C)C(c2cccnc2)C2=C(CC(C)(C)CC2=O)N1 (centres undefined),-2.2,12913,79.2*,-0.5,-10.7,13.4,30.9*,38.1*
Nc1ccccc1C(=O)NCCCN1CCOCC1,-16.3,3809,67.2*,-3.3,-11.8,8.6,76.5*,76.0*
O=[N+]([O-])c1ccc2[nH]c(O)c(N=Nc3ccc(F)cc3)c2c1,-13.2,3885,-6.5,-0.4,13.6,1.5,·,·
Cn1c(=O)c2cc(NC(=O)CCc3cccc(Cl)c3)ccc2n1Cc1cccc(C(F)(F)F)c1,-1.2,3660,36.7*,0.1,4.8,-3.5,95.6*,84.3*
Cc1cc(C)cc(NC(=O)C2CCN(S(C)(=O)=O)CC2)c1,1.6,3342,1.4,0.3,-3.5,0.0,·,·
Cc1ccc(S(=O)(=O)Cc2cn3cccnc3n2)cc1,2.3,2792,92.3*,0.3,-8.3,0.8,49.8*,32.0*
CCCCN(CC)CCCNC(=O)c1cc2c(=O)n(CC)c3ccccc3c2s1,-0.3,4384,79.2*,1.0,-28.0,14.0,6.3,-2.0
CC1(C)Cc2c(c(-c3ccccc3)[nH]c(=O)c2C#N)CS1,3.2,3238,29.2*,-0.6,6.1,24.5,44.2*,50.4*
COCCN(C(=O)COC(=O)c1ccc(Br)o1)c1c(N)n(Cc2ccccc2)c(=O)[nH]c1=O,-7.1,2865,2.5,0.1,8.8,7.6,·,·
Cc1ccc(-n2c(-c3ccco3)nc3nc4ccccc4nc32)cc1F,?,?,32.9*,?,?,0.5,77.4*,62.5*
COC(=O)C1=C(C)NC(=O)NC1c1ccc(N2CCC(c3ccccc3)=N2)cc1 (centres undefined),-1.1,2495,77.5*,0.3,2.5,10.7,108.8*,78.3*
Clc1ccc2nc(-c3ccc(Cl)nc3)[nH]c2c1,-4.4,3409,36.0*,-5.8,-11.1,13.8,107.1*,81.7*
c1ccc(-n2cnnc2SCc2cn3cccnc3n2)cc1,3.3,10420,103.0*,-0.2,2.1,-1.1,101.6*,76.0*
COCCN(CC(=O)Nc1cc(Cl)ccc1-n1cncn1)Cc1nc2ccccc2c(=O)[nH]1,-3.6,5493,-1.1,-0.1,1.1,3.2,·,·
CCOc1cc(S(=O)(=O)N(CC)CC)c(OCC)cc1-n1cnnn1,-3.7,8233,28.0*,-1.6,-9.7,10.4,193.2*,136.5*
COc1ccc(CCNC(=O)CC2Nc3ccccc3NC2=O)cc1 (centres undefined),-13.1,6877,-0.9,0.5,-7.9,19.9,·,·
COC1(OC)N=C(N)C2(C#N)C(c3ccccc3)NC(C)=CC12C#N (centres undefined),-1.2,2420,61.6*,0.3,-7.4,-2.0,+,+
NC(=O)C1=C[C@@H](c2ccc(C(F)(F)F)cc2)C[C@@H](OCCCCO)O1,1.4,4091,2.5,-0.1,-0.8,-3.1,·,·
